Source: PubChem BioAssay
CHT block = human CHT choline transport inhibition. Q9GZV3. CHT-expressing cells, membrane potential dye, choline response; active compounds read low. B-score at 10 µM. 0.86% of 310,000 active;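 active = B-score over 3 SD under the library average, and starting fluorescence ratio not unusually high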;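 also: choline stimulus applied at its EC90 after an EC20 pre-addition; B-score computed on integrated fluorescence ratio after choline addition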
Target sequence (Q9GZV3 whole entry, looked up): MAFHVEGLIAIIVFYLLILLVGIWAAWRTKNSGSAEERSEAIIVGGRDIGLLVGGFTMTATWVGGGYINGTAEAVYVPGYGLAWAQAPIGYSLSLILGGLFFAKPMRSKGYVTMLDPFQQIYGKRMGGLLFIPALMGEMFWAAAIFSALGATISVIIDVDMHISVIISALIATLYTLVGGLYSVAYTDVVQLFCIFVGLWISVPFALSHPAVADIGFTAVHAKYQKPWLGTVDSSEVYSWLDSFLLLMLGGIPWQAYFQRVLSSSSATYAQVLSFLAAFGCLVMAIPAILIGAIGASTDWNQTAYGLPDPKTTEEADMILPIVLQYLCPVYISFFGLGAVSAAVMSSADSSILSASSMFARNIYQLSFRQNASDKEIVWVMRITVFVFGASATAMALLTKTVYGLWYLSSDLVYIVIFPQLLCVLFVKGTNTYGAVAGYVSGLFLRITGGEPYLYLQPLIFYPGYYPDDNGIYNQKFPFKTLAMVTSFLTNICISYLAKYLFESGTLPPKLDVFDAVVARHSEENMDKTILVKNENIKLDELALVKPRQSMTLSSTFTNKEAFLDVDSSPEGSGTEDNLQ
TAG inh = reduces triacylglycerol accumulation in H9c2 cells; Nile Red lipid (TAG) fluorescence; cells loaded with 200 µM oleic acid; inhibition, % at 12.5 µM; 0.66% of 230,000 active; AID 651582;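 active = pattern-corrected inhibition of lipid staining of at least 50% with the nuclear-stain viability signal not falling by more than 50%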;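 also: 0% = DMSO wells and 100% = triacsin C control wells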
MIN6 prolif = MIN6 beta-cell proliferation induction | proliferation, % at 10 µM | MIN6 cells proliferation, ATPlite luminescence, 48 h; cells starved in 0.2% serum; 100% = growth in 10% serum | 0.29% of 330,000 active;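 active = compounds whose signal lies at least 3.5 SD above the mean of all wells on their plate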;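 also: 0% = DMSO-treated cells in low-serum medium and 100% = 10% serum control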
CHT PAM = allosteric activators of human choline transporter CHT; Q9GZV3; CHT-expressing cells, membrane potential dye, choline EC20; active compounds read high; LV-AA mutant CHT in HEK293 cells; B-score at 10 µM; 0.49% of 310,000 active; AID 488977;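 active = initial fluorescence not abnormally high and integrated response B-score, plate-corrected, over 3 SD above library mean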
CHT block conf = confirmation of human choline transporter CHT inhibitors; shares compounds with CHT block; CHT-expressing cells, choline membrane potential dye; LV-to-AA substituted CHT, HEK293 cells; CHT activity remaining % of control (active compounds read low), % at 10 µM; 70% of 2,400 active;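 active = choline transporter activity left, mean of duplicates at 10 µM, below buffer-only control mean minus 3 SD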;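 also: depolarization triggered by choline at its EC90 following an EC20 pre-addition; 0% = hemicholinium-3 full block and 100% = buffer-only control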
HEK293 MPD ctr = activity in parental HEK293 cells lacking CHT. shares compounds with CHT block. membrane potential dye, choline response; active = decrease or increase beyond buffer ±3SD. membrane potential ratio readout (active if shifted either direction beyond buffer ±3SD; no single direction) at 10 µM. 4% of 2,400 active;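 also: parental cells lack the transporter so any hit is non-specific; ratio is peak minus trough fluorescence over baseline after EC90 choline challenge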
CHT act confirm = confirmation of human choline transporter (CHT) activators; shares compounds with CHT PAM; CHT-expressing cells, membrane potential dye fluorescence (FDSS); % of choline EC20–EC90 response window; HEK293 expressing CHT LV-AA mutant; choline added at its EC20; activation, % at 10 µM; 91% of 2,500 active; AID 504833;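 active = primary screen active, with duplicate mean activation above negative control mean plus 3 SD, cut at about 11% in these data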
HEK293 MP dye = activity in parental HEK293 cells lacking CHT. ratio readout change at 10 µM, hits read low. 62% of 2,500 active. AID 623908. membrane potential dye fluorescence (FDSS); measured after EC20 choline addition. shares compounds with CHT PAM;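 active = duplicate-averaged ratio beyond 3 SD from buffer wells, up or down, though filed actives are nearly all decreases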
TAG conf = confirmation of triacylglycerol accumulation inhibitors; shares compounds with TAG inh; H9c2 lipid accumulation, Nile Red fluorescence; cells loaded with 200 µM oleic acid; inhibition, % at 12.5 µM; 71% of 990 active; AID 651629;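 active = mean inhibition across replicates of 40% or more; inactive = mean inhibition below 40%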;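 also: plate controls were DMSO only wells for no effect and Triacsin C treated wells for full effect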
Numbers without * were called inactive. Sampled rows, rich in hits. Any-hit rate of the full collection: about 1.7%.

COc1cc(OC)c2c(-c3ccccc3)cc(=O)oc2c1C(CCN1CCCCC1)c1ccc2c(c1)OCO2 (centres undefined) was read as CHT block -9.5*, TAG inh 58*, MIN6 prolif -8, CHT PAM inactive, CHT block conf 45%*, HEK293 MPD ctr inactive and TAG conf 41*.
`CCOc1c(Cl)cc(/C=C/C(=O)N(CC)CC(=O)NCc2cccs2)cc1OC` gave CHT block -7.6*, TAG inh 59*, MIN6 prolif -2, CHT PAM inactive, CHT block conf inactive, HEK293 MPD ctr inactive and TAG conf 43*.
C/C(CCC(C)C)=N\Nc1cc(C)c2ccccc2n1 was read as CHT block inactive, TAG inh 13, MIN6 prolif -4, CHT PAM 7.4*, CHT act confirm 52* and HEK293 MP dye inactive.
For N#C/C(=N\Nc1ccc(Cl)c(Cl)c1)C(=O)C1CC1 the results were CHT block inactive, TAG inh -13, MIN6 prolif -6 and CHT PAM inactive.
Screening COc1ccc(C(=O)c2coc3ccc(O)c(CN4CCOCC4)c23)cc1 returned CHT block inactive, MIN6 prolif 1, CHT PAM inactive, CHT act confirm 18* and HEK293 MP dye inactive.
Screening S=C(Nc1ccccc1)N1CCC(Cc2ccccc2)CC1 returned CHT block inactive, MIN6 prolif -5 and CHT PAM inactive.
Screening Cc1nc(SCC(=O)NC(=O)NC2CCCCC2)nc(C)c1C returned CHT block -11*, TAG inh -5, MIN6 prolif -2, CHT PAM inactive, CHT block conf 3.3%* and HEK293 MPD ctr inactive.
For C[C@H](CO)N1C[C@H](C)[C@H](CN(C)S(=O)(=O)c2ccc3ccccc3c2)OCc2cnnn2CCCC1=O the results were TAG inh 14.
`CSc1cccc(NC(=O)C2CCN(S(=O)(=O)c3ccc4c(c3)NC(=O)CO4)CC2)c1` gave CHT block inactive, MIN6 prolif 1 and CHT PAM inactive.
Cc1cccc(C(=O)N[C@H](C(=O)Nc2ncc(C)s2)C(C)C)c1 was read as CHT block -11*, TAG inh 65*, MIN6 prolif -4, CHT PAM inactive, CHT block conf inactive, HEK293 MPD ctr inactive and TAG conf 93*.
For Cc1c(C(=O)N(Cc2ccccc2)C(C)C)oc2ccc(S(=O)(=O)N3CCOCC3)cc12 the results were CHT block inactive, MIN6 prolif -2 and CHT PAM inactive.
Screening Cc1cc(OCc2cn(CC(=O)c3ccc(O)cc3)nn2)ccc1[N+](=O)[O-] returned TAG inh 8.
For COc1cc(OC)c2c(-c3ccccc3)cc(=O)oc2c1C(CCN1CCCCC1)c1ccc(N(C)C)cc1 (centres undefined) the results were CHT block -5.9*, TAG inh 68*, MIN6 prolif -8, CHT PAM inactive, CHT block conf 29%*, HEK293 MPD ctr inactive and TAG conf 55*.
Screening O=C(O)c1ccc(C2SCC(=O)N2Cc2ccccc2)cc1 (centres undefined) returned CHT block inactive, MIN6 prolif -1 and CHT PAM inactive.
For O=C(Cn1nnc(-c2ccc(Cl)cc2)n1)NC1CCN(Cc2ccccc2)CC1 the results were CHT block inactive, TAG inh -10, MIN6 prolif -3 and CHT PAM inactive.
Screening CC1(C)C2CCC(C2)C1(C)NC(=O)CNCC1CCCCC1 (centres undefined) returned CHT block inactive, TAG inh -10, MIN6 prolif -1 and CHT PAM inactive.
`C/C(=N/NC(=O)c1cnccn1)c1ccncc1` gave CHT block inactive, TAG inh -2, MIN6 prolif -2, CHT PAM 6.4*, CHT act confirm 49* and HEK293 MP dye -40*.
Screening CCC(C)(C)NC(=O)C(c1ccccc1F)N(Cc1ccco1)C(=O)c1csnn1 (centres undefined) returned CHT block -5*, TAG inh 53*, MIN6 prolif 3, CHT PAM inactive, CHT block conf inactive, HEK293 MPD ctr inactive and TAG conf 19.
Screening Cc1noc(C)c1CSc1nc2[nH]ncc2c(=O)n1-c1ccccc1 returned CHT block -5.5*, TAG inh 64*, MIN6 prolif -2, CHT PAM inactive, CHT block conf inactive, HEK293 MPD ctr inactive and TAG conf 91*.
For Cc1nn2c(N3CCN(C)CC3)c3c(nc2c1-c1ccccc1)CCCC3 the results were CHT block -9.6*, TAG inh 58*, MIN6 prolif -4, CHT PAM inactive, CHT block conf 32%*, HEK293 MPD ctr inactive and TAG conf 45*.
`COc1cccc2sc(=NC(=O)CS(=O)(=O)c3ccc(Cl)cc3)n(C)c12` gave CHT block inactive, TAG inh -29, MIN6 prolif -6 and CHT PAM inactive.
Cc1ccc(NC(=S)NNC(=O)C2CC2c2ccc(C)cc2)cc1 (centres undefined) was read as CHT block -5.5*, TAG inh -6, MIN6 prolif 2, CHT PAM inactive, CHT block conf 58%* and HEK293 MPD ctr inactive.
COc1ccc(C(=O)NC(C)Cc2cnccn2)cc1OC1CCN(C(C)C)CC1 (centres undefined) was read as CHT block -7*, TAG inh -12, MIN6 prolif 2, CHT PAM inactive, CHT block conf 28%* and HEK293 MPD ctr inactive.
For CC1(C(=O)NS(=O)(=O)c2ccccc2Cl)CCN1C(=O)CCC1CCCC1 (centres undefined) the results were TAG inh 3.
Screening COc1ccc(Nc2c3c(nc4ccccc24)CCC3)cc1 returned CHT block inactive, MIN6 prolif -5 and CHT PAM inactive.
For Cc1nc2cc(-c3ccc(Br)cc3)[nH]n2c(=O)c1Cl the results were CHT block inactive, MIN6 prolif -3 and CHT PAM inactive.
Screening CC1CCC(NC(=O)c2cccc(S(=O)(=O)N3CCOCC3)c2)CC1 (centres undefined) returned TAG inh -4.
